Screening data deposited in PubChem BioAssay by National Center for Advancing Translational Sciences (NCATS).
ELG1 genotox: induces genotoxicity in HEK293T cells with luciferase-tagged ELG1; AID 504466; hit rate 1.3% among 330,000; HEK293T ELG1-luciferase reporter, luminescence, 16 h; Potency, µM (titrated, usually from 46 µM), for inactives: top-dose activity change, positive = activation, most hits filed as activators; further: % of control where 0% means no effect; nearly all actives have a fitted effect of over 60% in size
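Luminescence read-out: rising ELG1-luciferase signal, reflecting elevated ELG1 protein under genetic stress, flags genotoxic compounds. Cells were treated for 16 hr at 37 °C before ONE-Glo detection.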
SMN2 splice enh: SMN2 splice variant enhancement. Potency, µM (series often up to 46.1 µM), without a hit: at the top dose activity change, positive = activation, most hits filed as activators. HEK293 SMN2-luciferase splicing reporter, luminescence, 30-36 h. AID 1458. hit rate 2.8% among 210,000; further: % of control where 0% means no effect; nearly all actives have a fitted effect of over 55% in size
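HEK293 cells carry an SMN2 […]–luciferase reporter in which exon 7 inclusion puts luciferase in frame. Cells were plated 10-12 h before compound addition, then incubated 30-36 h at 37C. ONE-Glo luminescence was read; sodium butyrate at 4.5 mM final served as control.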
Rab9 prom act: Rab9 promoter activation | Huh7 Rab9 promoter-luciferase reporter, luminescence, 24 h | AID 485297 | hit rate 2.8% among 320,000 | Potency, µM (highest dose often 9.22 µM), without a hit: top-dose activation, negative = inhibition, actives largely listed as activators; further: % of control where 0% means no effect; nearly all actives have a fitted effect of over 60% in size
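Luciferase signal after 10 min detection reagent at ambient indicates Rab9 promoter upregulation; stably transfected Huh7 cells were treated 24 h with compound in DMSO at 37 °C, 5% CO2.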
FLuc modulator: firefly luciferase modulation, counter-screen for miR-21 project. P08659. purified FLuc, Km substrates, luminescence inhibition. Potency, µM (doses to about 57.5 µM), inactives show at the highest dose activity change, negative = inhibition, most hits filed as inhibitors. hit rate 6.9% among 360,000. AID 588342;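 further: plate controls were vehicle for no effect and reference inhibitor for full effect; nearly all actives have a fitted effect of over 55% in size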
Target sequence (P08659 whole entry, looked up): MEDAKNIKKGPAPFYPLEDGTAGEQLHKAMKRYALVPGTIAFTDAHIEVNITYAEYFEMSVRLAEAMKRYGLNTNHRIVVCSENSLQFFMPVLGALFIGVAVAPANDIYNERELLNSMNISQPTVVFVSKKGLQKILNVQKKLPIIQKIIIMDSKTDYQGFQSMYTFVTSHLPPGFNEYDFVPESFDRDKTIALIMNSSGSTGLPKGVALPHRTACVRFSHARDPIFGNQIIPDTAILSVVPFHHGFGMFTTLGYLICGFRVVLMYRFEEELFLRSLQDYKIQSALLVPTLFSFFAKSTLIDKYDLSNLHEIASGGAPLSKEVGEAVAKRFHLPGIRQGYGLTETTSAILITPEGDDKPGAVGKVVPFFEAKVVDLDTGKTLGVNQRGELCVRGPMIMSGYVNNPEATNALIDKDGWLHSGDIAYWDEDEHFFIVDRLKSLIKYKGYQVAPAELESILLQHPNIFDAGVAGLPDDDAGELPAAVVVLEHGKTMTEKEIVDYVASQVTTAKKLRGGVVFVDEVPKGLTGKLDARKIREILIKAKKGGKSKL
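Purified P. pyralis luciferase, 10 nM final, with Km-level 10 uM D-luciferin and 10 uM ATP in 50 mM Tris acetate pH 7.5, 10 mM Mg acetate, 0.01% Tween-20, 0.05% BSA; 6-point qHTS titration about 60 µM downward; luminescence read.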
NPC1 promoter act: activators of NPC1 promoter | Huh7 NPC1 promoter luciferase reporter, 24 h | AID 485313 | Potency, µM (titrated, usually from 9.22 µM), inactives show top-dose activation, actives largely listed as activators | hit rate 2.4% among 320,000; further: % of control where 0% means no effect; nearly all actives have a fitted effect of over 60% in size
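In 1536-well qHTS, Huh7 cells harboring an NPC1 promoter–luciferase construct received compound for 24 h; activation was quantified by luminescence following luciferase reagent addition.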
ELG1 DNA repair: inhibitors of ELG1-dependent DNA repair in HEK293T cells. hit rate 2.3% among 330,000. HEK293T ELG1-luciferase reporter, luminescence, 16 h; DNA damage induced by 5-fluorouridine. Potency, µM (top dose mostly 46.1 µM), for inactives: at the top dose activity change, negative = inhibition, actives largely listed as inhibitors; further: on the % scale 0 is the no-effect control and ±100 the full control effect; nearly all actives have a fitted effect of over 55% in size
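Luminescence from the luciferase reporter, measured 30 min after ONE-Glo reagent at room temperature, was the read-out. Beforehand, 2,000 cells per well were exposed for 16 hr at 37 °C to 5-fluorouridine together with compound or vehicle.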
The depositor's hits bear a star; ? = inconclusive; / = not tested or not shown. Only some compounds are listed: those with a hit (about 9.3% of all), similar ones and a draw of the others. The call rests on the fitted dose curve; in most records, active means well fitted curve in the direction sought with a large enough effect; inconclusive means small, poorly fitted or top-dose-only effect, or another doubt; inactive means no such curve, though single readings can be large; an effect the other way counts as inactive or inconclusive. Potency means the concentration at half of the fitted maximal effect.

SMILES	ELG1 genotox	SMN2 splice enh	Rab9 prom act	FLuc modulator	NPC1 promoter act	ELG1 DNA repair
CCN(CC)S(=O)(=O)c1ccc(-c2ccc(S(=O)(=O)N(CC)CC)cc2)cc1	-8%	-85%	-16%	1%	-7%	6.5µM*
CO[C@]12CC(COC(=O)c3cncc(Br)c3)CN(C)[C@@H]1Cc1cn(C)c3cccc2c13 (some centres undefined)	/	-11%	/	/	/	/
Cc1cccc(OCc2ccc(C(=O)Nc3cc(C)on3)o2)c1	1%	/	5%	-2%	9%	?
O=C1CCN(Cc2ccccc2)C=C1c1ccc(Cl)cc1	4%	/	/	/	/	5%
CC(=O)N1CCN(C(=O)CCC(=O)O)CC1	1%	/	1%	-1%	-3%	21%
O=C(Nc1ccc2c(c1)OCCO2)c1ccc(Br)c(S(=O)(=O)N2CCOCC2)c1	-2%	/	10%	?	1%	?
CN(CCc1ccccn1)C(=O)CCC1CCCN(C(=O)c2c3c(nn2C)CCCC3)C1 (centres undefined)	-4%	/	-9%	-1%	-7%	?
COc1ccc(-c2nc3ccc(Cl)cn3c2Nc2ccc(C)cc2)cc1	/	10%	/	-6%	/	/
Oc1ccccc1CNc1ccc(Br)cn1	-2%	?	?	9.5µM*	?	?
Cc1nn(Cc2ccccc2)c(C)c1/C=N/NC(=O)c1ccccc1O	2%	/	-8%	7.6µM*	-8%	?
O=C1CS/C(=N/N=C/c2cccs2)N1Cc1ccc(F)cc1	-4%	/	1%	0%	-2%	21µM*
Cc1ccc(-c2nn(-c3ccc(F)cc3)cc2C(=O)NCCCN2CCCC2=O)cc1	-7%	/	3%	11µM*	1%	?
CSCCCNC(=O)c1ccc(OC2CCN(C(=O)c3cccnc3)CC2)cc1	-2%	/	2%	-1%	-7%	-13%
Nc1ccc2nn(-c3cc([N+](=O)[O-])ccc3O)nc2c1	-4%	/	17%	0%	11%	11%
Cc1cc(C)nc(-n2nc(C)c3c2N(Cc2ccccc2)C(=O)CC3c2ccc(Cl)cc2)n1 (centres undefined)	/	/	/	-10%	/	/
COc1cc(/C=C2\N=C(c3ccccc3)OC2=O)ccc1OC(C)=O	0%	/	2%	15µM*	23%	13%
COc1ccc(S(=O)(=O)N2c3cc(C)ccc3OCC2C(C)(C)C)cc1 (centres undefined)	0%	-36%	-23%	7%	-27%	?
CCOC(=O)C1=C(c2ccccc2)Nc2ncnn2C1c1cccc(O)c1 (centres undefined)	3%	/	-5%	-1%	-6%	0%
COc1ccc(Nc2ncccc2C(=O)O)cc1	15µM*	-7%	?	15µM*	?	?
OCCNc1nc(N2CCN(Cc3ccccc3)CC2)nc2ccccc12	2%	-10%	4%	0%	7%	-1%
Cc1ccc(NC(=O)NCCN2CCCCC2)cc1C	0%	/	0%	2%	-6%	0%
Cc1nn(CCOc2ccccc2)c(=O)n1-c1c(F)cccc1F	?	13µM*	4µM*	24µM*	2.8µM*	?
CCC(=O)N1CCN(c2ccc(NC(=O)c3ccco3)cc2Cl)CC1	1%	/	24%	-17%	14%	?
C/C(=N\NC(=O)c1nnn(-c2nonc2N)c1C(C)C)c1cc(C)sc1C	-2%	/	-5%	17µM*	-1%	1%
CC(=O)c1cccc(NC(=S)NC(=O)c2ccccc2Br)c1	1%	-4%	1%	17µM*	6%	1%
COC(=O)c1ccc(OC(=O)c2cccs2)cc1	3%	7%	3%	24µM*	-21%	-19%
Nc1c2nc(-c3ccccc3Cl)[nH]c(=O)c2nc(=O)n1-c1ccccc1	6%	/	19%	?	27%	-19%
C=CCNc1nc2c3ccccc3n(C(C)=O)c2s1	?	-3%	23%	24µM*	21%	?
